# In PubChem BioAssay (NCI):
# Where “and” joins values, the source holds several entries; their conditions need not be identical. Equal entries are not always repeated. Compounds without any hit were thinned out: in the full panel of roughly 83,000, 20% have a hit.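 Cell lines were cultured in 96-well plates, exposed to a single compound concentration, and assessed for percent growth 48 hours later.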 Calls of active or inactive are those of the source. How the source made its calls: active means growth percent below 10; inactive means the rest.
# Test system: MDA-MB-468 breast
# Assay: NCI-60 one-dose screen, 48 h (100 = growth as untreated, 0 = no growth, -100 = all killed)
# Settings: 10 µM unless noted
row,Structure (SMILES),growth
1,Cc1c(N)ccc(-c2ccc(N)c(C)c2S(=O)(=O)O)c1S(=O)(=O)O,115% (inactive)
2,C=C1CC2(OC1=O)C(=O)N(C)c1ccc(I)cc12 (stereo not given),-79.2% (active)
3,CC(C)(C)c1ccc(OCCCCCCCN2CCNCC2)cc1,-54% (active)
4,C#C[C@H](O)/C=C/CCCCCCC#C[C@H](O)CC[C@@H](O)C#CCCCCCC/C=C/[C@@H](O)C#C,97.6% (inactive)
5,CCCC(O)Cn1ncc(C(=O)OCC)c1NC(=O)NCc1ccccc1F (stereo not given),75.9% (inactive)
6,Nc1nc(N)c(N=Nc2c(Br)cc(S(N)(=O)=O)cc2Br)c(N)n1,54% (inactive)
7,CNC(=O)c1cc(Oc2ccc3nc(NC(=O)c4ccc(CN5CCCN(C)CC5)c(C(F)(F)F)c4)sc3c2)ccn1,8.05% (active)
8,CC(Sc1nc2ccccc2c(=O)n1CCc1ccc(S(N)(=O)=O)cc1)C(=O)Nc1ccc(Cl)cc1 (stereo not given),84% (inactive)
9,O=C1c2nsnc2C(=O)c2c(F)c(F)c(F)c(F)c21,-50.4% (active)
10,COc1cc(/C=C2\CN(S(=O)(=O)c3ccc(C)cc3)C/C(=C\c3cc(CN4CCCCC4)c(O)c(OC)c3)C2=O)cc(CN2CCCCC2)c1O,-63.3% (active)
11,C=CCn1c(SCC(=O)Nc2ccc(OC)cc2)nnc1-c1ccc(Cl)cc1,81% (inactive)
12,CCC1=C[C@H]2CN(CCc3c([nH]c4ccccc34)[C@@](C(=O)OC)(c3cc4c(cc3OC)N(C)[C@H]3[C@@](O)(C(=O)OC)[C@H](OC(C)=O)[C@]5(CC)[C@@H]6C[C@@H]6CN6CC[C@]43[C@@H]65)C2)C1,7.4% (active)
13,OC(c1cccc(-n2ccc(C(F)(F)F)n2)c1)c1cnccc1NC1CCCCCC1 (stereo not given),-59.4% (active)
14,CCN(CC)CCNc1ccc(C)c2sc3ccccc3c(=O)c12 (tested in a mixture with another compound),11.8% (inactive) and 16.9% (inactive)
15,Oc1ccc(CSc2nnc(-c3ccc(Br)cc3)n2-c2ccccc2)c2cccnc12,36.1% (inactive)
16,c1ccc(OCC[P+](c2ccccc2)(c2ccccc2)c2ccccc2)cc1,-18.1% (active)
17,CC(O)CN(CC(C)O)N(CC(C)O)CC(C)O (stereo not given),105% (inactive)
18,C(=N\Nc1ccc2ccccc2n1)/c1ccccn1,-27% (active)
19,N#CCCN1C(=O)CCC1C(=O)O (stereo not given),103% (inactive)
20,COc1ccc(\C=N/N=C(N)/C(N)=N\N=C/c2ccc(OC)cc2)cc1,95.7% (inactive)

row,Structure (SMILES),growth
1,N/C(=N\C(N)=N\c1nc2ccccc2s1)c1cnccn1,-24.8% (active)
2,O=C(Cn1nnc2ccccc21)N/N=C/c1c[nH]c2ccccc12,34.5% (inactive)
3,COc1ccc(/C=C2\COc3ccc(-c4ccccc4)cc3C2=O)cc1O,14.6% (inactive)
4,Cc1ccc(S(=O)(=O)n2cc(-c3csc(-c4cn(C)c5ncccc45)n3)c3ccccc32)cc1,38.6% (inactive)
5,C/C(Cc1ccc(Cl)cc1)=C(\c1ccc(OCCN2CCCCCC2)cc1)c1ccc(OC(=O)Cc2ccccc2)cc1,69% (inactive)
6,CC(NNC(=S)N1CCCCCC1)c1ccc2ccccc2n1 (stereo not given),30.3% (inactive)
7,COC(=O)CCc1cc(O)c2c(c1)[C@@H](C(=O)OC)[C@H](c1ccc(O)c(O)c1)O2,83.4% (inactive)
8,C/C(=C(/c1ccc(O)cc1)c1ccc(OCCN2CCCC2)cc1)c1ccc(Cl)cc1,13.5% (inactive)
9,COc1cc(-c2nc3ccccc3[nH]2)ccc1OCC(=O)N=Nc1c(O)[nH]c2ccccc12,-55.4% (active)
10,O=C(Nc1ccc(Cl)cc1)C1=NCCCCN1,111% (inactive)
11,Cc1ccc2c(C)c3c(ccc4ccccc43)c[n+]2c1,-42.1% (active)
12,Cc1ccc(C(=O)Nc2ccc(CN3CCN(C)CC3)c(C(F)(F)F)c2)cc1C#Cc1cncc2ncccc12,37.3% (inactive)
13,CC1(C)CC(=O)c2c(ccc(C(=O)C[C@H](N)CO)c2N)O1,3.17% (active)
14,Cc1cc(C(C)(C)c2cc(C)c(O)c(CN(C)C)c2)cc(CN(C)C)c1O,67.7% (inactive)
15,S=C(Nc1ccccc1)N1CCCCC1,90.3% (inactive)
16,N/C(=N\O)c1cn(C2OC(CO)C(O)C2O)c2ncnc(N)c12 (stereo not given),-23.4% (active)
17,CC[C@H](Nc1nc(N)nc(C)c1C#N)c1nc2cccc(NCc3ccc(C(=O)NO)cc3)c2c(=O)n1-c1ccccc1,3.26% (active)
18,Cn1c(=O)c2c(ncn2CCC(=O)Nc2ccc(F)cc2)n(C)c1=O,106% (inactive)
19,O=C(CSc1nnc(-c2cc3c([nH]c4ccccc43)c(-c3cccc(O)c3)n2)n1-c1ccccc1)c1ccccc1,63% (inactive)
20,FC(F)(F)c1cc(CNc2ncc(Br)c(Cl)n2)cc(C(F)(F)F)c1,93.2% (inactive)
